From PubChem BioAssay (Tox21) come the findings set out here.

Test [1] in a line: qHTS assay for identifying genotoxic compounds that show differential cytotoxicity against isogenic chicken DT40 cell lines with known DNA damage response pathways - wild type cell line (AID 743012). Note: nearly all actives have a fitted effect of over 60% in size. Note: potency is the fitted concentration of half-maximal effect. The gist of the method:
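300 wt DT40 cells/well; cpd (DMSO) pintool-transferred after ~0.5 h at 37 C/5% CO2; 40 h incubation; CellTiter-Glo added, 30 min RT; luminescence read.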
For orientation: In qHTS, concentration-response curves come from the screen itself.

Test [2] in a line: qHTS assay for identifying genotoxic compounds that show differential cytotoxicity against isogenic chicken DT40 cell lines with known DNA damage response pathways - Rev3 mutant cell line (AID 743014). Note: nearly all actives have a fitted effect of over 55% in size. Note: potency is the fitted concentration of half-maximal effect.
Test [3] can be described thus: qHTS assay for identifying genotoxic compounds that show differential cytotoxicity against isogenic chicken DT40 cell lines with known DNA damage response pathways - Rad54/Ku70 mutant cell line (AID 743015). Note: nearly all actives have a fitted effect of over 60% in size. Note: potency is the fitted concentration of half-maximal effect.
A short description of test [4]: qHTS assay to identify small molecule antagonists of the androgen receptor (AR) signaling pathway - cell viability counter screen (AID 743033; note: nearly all actives have a fitted effect of over 45% in size; note: potency is the fitted concentration of half-maximal effect).
The nature of test [5]: qHTS assay to identify small molecule antagonists of the androgen receptor (AR) signaling pathway using the MDA cell line - cell viability counter screen (AID 743041; note: nearly all actives have a fitted effect of over 45% in size). Summed up:
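In this qHTS counter assay, fluorescence intensity after CellTiter-Fluor addition indicated viability of MDA-kb2 AR-luc cells given compounds and R1881 for 16 h at 37C.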

A short description of test [6]: qHTS assay to identify small molecule antagonists of the thyroid receptor (TR) signaling pathway - cell viability counter screen (AID 743064). Note: nearly all actives have a fitted effect of over 50% in size. Note: potency is the fitted concentration of half-maximal effect. Summed up:
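Viability of T3-stimulated (1 nM final) GH3.TRE-Luc cells is measured by CellTiter-Fluor fluorescence after 23.5 h compound exposure at 37 °C plus 30 min reagent incubation.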

The target in test [7] is Androgen receptor (Homo sapiens) (UniProt P10275). Put plainly: qHTS assay to identify small molecule antagonists of the androgen receptor (AR) signaling pathway (AID 743035; active = well fitted inhibition curve with a large enough effect in the signal ratio in the repeat runs, not every such curve was filed as active; the % refers to the signal ratio). The gist of the method: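 In this cell-based reporter screen, compounds were tested in concentration series against R1881-activated HEK293 cells expressing beta-lactamase under UAS control; after 16 h at 37C, FRET substrate was added and fluorescence read 2 h later.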
Androgen receptor (Homo sapiens), sequence (P10275 whole entry, looked up): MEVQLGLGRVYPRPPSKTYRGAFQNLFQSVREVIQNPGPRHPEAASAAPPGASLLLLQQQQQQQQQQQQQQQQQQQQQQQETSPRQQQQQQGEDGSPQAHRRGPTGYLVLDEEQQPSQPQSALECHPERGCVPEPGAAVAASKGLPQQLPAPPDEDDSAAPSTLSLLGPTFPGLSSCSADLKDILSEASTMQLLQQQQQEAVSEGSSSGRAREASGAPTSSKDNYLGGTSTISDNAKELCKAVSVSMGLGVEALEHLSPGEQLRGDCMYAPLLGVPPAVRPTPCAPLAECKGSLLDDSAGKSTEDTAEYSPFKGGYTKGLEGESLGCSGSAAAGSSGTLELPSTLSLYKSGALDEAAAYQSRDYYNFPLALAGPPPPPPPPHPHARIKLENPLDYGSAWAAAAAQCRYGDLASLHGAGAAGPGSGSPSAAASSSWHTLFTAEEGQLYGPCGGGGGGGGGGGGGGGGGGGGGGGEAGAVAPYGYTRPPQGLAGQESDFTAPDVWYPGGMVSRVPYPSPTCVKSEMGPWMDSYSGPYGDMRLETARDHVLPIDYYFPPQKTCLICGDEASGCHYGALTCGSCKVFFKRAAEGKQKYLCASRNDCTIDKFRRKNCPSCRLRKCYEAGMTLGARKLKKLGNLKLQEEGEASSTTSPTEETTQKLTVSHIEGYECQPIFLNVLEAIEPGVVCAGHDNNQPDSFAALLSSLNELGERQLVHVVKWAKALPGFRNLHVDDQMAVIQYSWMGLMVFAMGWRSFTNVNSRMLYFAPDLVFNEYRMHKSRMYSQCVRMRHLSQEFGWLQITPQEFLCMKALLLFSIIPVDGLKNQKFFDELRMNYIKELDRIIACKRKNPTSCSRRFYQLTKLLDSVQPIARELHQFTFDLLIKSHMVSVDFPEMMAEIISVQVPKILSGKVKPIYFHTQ

For test [8] the target is unchanged. Kind of test: qHTS assay to identify small molecule agonists of the androgen receptor (AR) signaling pathway (AID 743036; active = well fitted activation curve with a large enough effect in the signal ratio in the repeat runs, with a control signal flat, not every such curve was filed as active; the % refers to the signal ratio; note: potency is the fitted concentration of half-maximal effect). The gist of the method:
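Screening used 2,000 AR-bla HEK293 cells per well, treated 16 h at 37C with test compounds in DMSO alongside positive and DMSO-only controls; beta-lactamase activity was then read by LiveBLAzer B/G FRET fluorescence after 2 h at room temperature.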

The target is the same in test [9]. Put plainly: qHTS assay to identify small molecule agonists of the androgen receptor (AR) signaling pathway using the MDA cell line (AID 743040; note: nearly all actives have a fitted effect of over 20% in size). The note with it: MDA-kb2 AR-luc cells, MMTV luciferase, 16 h, stronger effect = higher value. Summed up: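 Cell-based luciferase reporter: MDA-kb2, MMTV promoter (AR + GR response elements). 16 h compound exposure at 37C; ONE-Glo, 30 min RT, luminescence.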

Where “and” joins values, the source holds several entries; their conditions need not be identical. Identical values can stand only once. Records with an inconclusive call do not appear. Some structures have more than one record in an assay (separate samples or runs), and their calls can disagree. Calls of active or inactive are those of the source. Unless noted, calls come from the whole dose curve; as a rule, active = well fitted curve in the direction sought with a large enough effect in the repeat runs; inconclusive = weak or mixed curves; inactive = no such curve, though single readings can be large; an effect the other way counts as inactive or inconclusive.
% is set by controls: 0 for no effect and ±100 for the full control effect.

As to `Cc1ccc(Cl)cc1`, the Potency entry in test [1], in [2], in test [3], in test [4], in [5] and in [6] was “inactive” in each case.

In the case of `C1CCCNCC1`, the Potency entry in [1], in test [2], in test [3], in test [4], in test [5] and in test [6] was “inactive” throughout.

With `O=[N+]([O-])c1cc(C(F)(F)F)ccc1Cl`, the Potency entry in test [1], in [2], in test [3], in test [4], in [7] and in test [8] was “inactive” throughout. Besides, the Potency result in test [6] is “inactive”. Further, the activity change in test [9] (at 70.3 µM (top of the series)) was -0.292% (inactive); in test [9] (at 95 µM (top of the series)), 5.79% (inactive).

On to `O=C(Cl)c1ccc(C(=O)Cl)cc1`, for which the Potency entry in [1], in test [2], in test [3], in test [4], in test [5] and in [6] was “inactive” each time.

With `Cc1ccc([N+](=O)[O-])cc1N`, the Potency result in test [1], in test [2], in [3], in test [4], in [5] and in [6] was “inactive” throughout.

Consider `CCc1cccc(O)c1`, for which the Potency result in [1], in test [2], in [3], in [4], in test [5] and in test [6] was “inactive” each time.

On to `CCCCCCC(=O)O`, for which the Potency result in test [1], in test [2], in test [3], in test [4], in [5] and in [6] was “inactive” throughout.

On to `CCOC(=O)c1ccc(O)cc1`, for which the Potency result in test [1], in test [2], in [3], in test [4], in test [5] and in test [6] was “inactive” each time.

As for `CCCCCC(C)=O`, the Potency entry in test [1], in [2], in test [3], in test [4], in test [5] and in test [6] was “inactive” each time.

With `C=C(C)CC(C)(C)C`, the Potency result in [1], in test [2], in test [3], in [4], in [5] and in [6] was “inactive” each time.

As for `CC(C)(C)NC[C@H](O)COc1nsnc1N1CCOCC1`, the Potency entry in test [1], in test [2], in test [3], in test [4], in test [5] and in test [6] was “inactive” each time.

As for `Cc1cc(C)c(O)c(C)c1`, the Potency entry in test [1], in test [2], in test [3], in test [4], in test [5] and in test [6] was “inactive” each time.

Take `Cc1ccccc1C=O`: the Potency entry in test [1], in [2], in [3], in [4], in [5] and in [6] was “inactive” each time.

Consider `CC1(C)[C@@H](O[C@H]2O[C@H](C(=O)O)[C@@H](O)[C@H](O)[C@H]2O[C@@H]2O[C@H](C(=O)O)[C@@H](O)[C@H](O)[C@H]2O)CC[C@]2(C)[C@H]3C(=O)C=C4[C@@H]5C[C@@](C)(C(=O)O)CC[C@]5(C)CC[C@@]4(C)[C@]3(C)CC[C@@H]12`, for which the Potency entry in test [1], in test [2], in test [3], in [4], in [5] and in [6] was “inactive” each time.

With `NC(=O)NC(N)=O`, the Potency result in test [1], in [2], in test [3], in test [4], in test [5] and in [6] was “inactive” each time.

On to `Nc1nc(N)c2nc(-c3ccccc3)c(N)nc2n1`, for which the Potency is 11.9 µM (active) and 12.3 µM (active) and 4.86 µM (active) in test [1]; 9.44 µM (active) and 3.9 µM (active) and 6.11 µM (active) in test [2]; 26.6 µM (active) and 6.94 µM (active) and 21.7 µM (active) in test [3]; 49.5 µM (active) in test [4]; 21.3 µM (active) and 49.5 µM (active) and 49 µM (active) in [8]. Moreover, the activity change in test [9] (at 70.3 µM (top of the series)) was 18% (inactive). Besides, the Potency result in [5] was “inactive”.

Turning to `CCCCCCCCCCCCCC(=O)O`, the Potency result in [1], in [2], in test [3], in test [4], in test [5] and in test [6] was “inactive” in each case.

Consider `N[C@@H](Cc1cc(I)c(Oc2ccc(O)c(I)c2)c(I)c1)C(=O)O`, for which the Potency was 29.8 µM (active) and inactive in test [1]; 23.7 µM (active) and inactive in [2]. The Potency result in [3], in test [4] and in test [5] was “inactive” in each case.

Consider `CC(=O)OC(C)(C)C1CC=C(C)CC1` (stereo not drawn), for which the Potency result in test [1], in [2], in test [4], in test [5] and in [6] was “inactive” in each case. The Potency result in test [3] is “inactive and 54.5 µM (active)”.

With `Cc1cc(CC(=O)O)n(C)c1C(=O)c1ccc(Cl)cc1`, the Potency result in test [1], in [2], in [3], in test [4], in [5] and in test [6] was “inactive” throughout.

As for `O=C1O[C@H]([C@H](O)CO)C(O)=C1O`, the Potency result in [1], in test [2], in test [3], in test [4], in [5] and in test [6] was “inactive” throughout.

`OCc1ccc(Cl)cc1Cl`: the Potency entry in [1], in test [2], in [3], in test [4], in [5] and in test [6] was “inactive” throughout.

Consider `O=C(O)C1=NN(c2ccc(S(=O)(=O)O)cc2)C(=O)C1`, for which the Potency result in [1], in [2], in test [3], in [4], in test [5] and in [6] was “inactive” each time.

As to `CC/C=C(\C(=O)N[C@@H]1C(=O)N2C(C(=O)OCOC(=O)C(C)(C)C)=C(COC(N)=O)CS[C@H]12)c1csc(N)n1`, the Potency result in test [1], in test [2], in test [3], in test [4], in test [5] and in [6] was “inactive” in each case.

With `NC(N)=S`, the Potency entry in [1], in test [2], in [3], in [4], in [5] and in test [6] was “inactive” in each case.

For `O=C(NCC1CCCCN1)c1cc(OCC(F)(F)F)ccc1OCC(F)(F)F` (stereo not drawn), the Potency was 29.8 µM (active) and inactive in test [1]; 29.8 µM (active) in [6]. Moreover, the Potency entry in test [4] and in [5] was “inactive” in each case.

With `OCC(O)CS` (stereo not drawn), the Potency entry in test [1], in test [2], in [3], in test [4], in test [7] and in test [8] was “inactive” each time. Also, the Potency entry in test [5] and in [6] was “inactive” in each case. In addition, the activity change in [9] (at 70.3 µM (top of the series)) was 0.512% (inactive).

In the case of `CC[N+](CC)(CC(=O)Nc1c(C)cccc1C)Cc1ccccc1`, the Potency result in [1] was “inactive and 43.3 µM (active)”; in test [2], “inactive and 30.6 µM (active)”. Further, the Potency result in test [3], in [4], in test [5] and in test [6] was “inactive” each time.

In the case of `Cc1nnc(NS(=O)(=O)c2ccc(N)cc2)s1`, the Potency result in [1], in test [2], in [3], in [4], in test [7] and in test [8] was “inactive” in each case. In [5], the Potency result was “inactive”. In addition, the activity change in test [9] (at 70.3 µM (top of the series)) was 6.45% (inactive) and 3.21% (inactive).

For the compound `CC/C(C)=N/O`, the Potency entry in test [1], in test [2], in [3], in test [4], in test [5] and in test [6] was “inactive” each time.

On to `CC(O)CNCC(C)O` (stereo not drawn), for which the Potency entry in test [1], in test [2], in [3], in test [4], in [5] and in [6] was “inactive” in each case.

`CC(C)c1ccc(C(C)C)cc1`: the Potency entry in [1], in test [2], in test [3], in [4], in [5] and in test [6] was “inactive” in each case.
